# Experimental data reported in PubChem BioAssay (Tox21).
# Values without a mark were called inactive. Results filed as inconclusive are left out. Activity calls are given as the source filed them. Calls come from the whole dose curve; as a rule, active = well fitted curve in the direction sought with a large enough effect in the repeat runs; inconclusive = weak or mixed curves; inactive = no such curve, though single readings can be large; an effect the other way counts as inactive or inconclusive.
# Experiment: qHTS assay to identify small molecule HDAC inhibitors - cell viability counter screen (AID 1259365); note: nearly all actives have a fitted effect of over 50% in size
# Details: HCT-116 viability, CellTiter-Glo ATP luminescence, 2 h; series mostly up to 92.4 µM; activity change, negative = cytotoxicity: at the top concentration
# Outline: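 Wild-type HCT-116 cells, 1,500/well, cultured overnight, then compound-treated 2 h at 37 C. Viability measured as ATP luminescence with CellTiter-Glo after 30 min at room temperature.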
# % is set by controls: 0 for no effect and ±100 for the full control effect.
row,SMILES,"activity change, negative = cytotoxicity"
1,Fc1cc(Br)ccc1CBr,8.27% [at 42.5 µM]
2,CC(Cl)(Cl)[N+](=O)[O-],1.36%
3,COC(=O)C(c1ccccc1)C1CCCCN1 (centres undefined),-0.604%
4,c1cc2c(c(N3CCNCC3)c1)OCCO2,-1.12% [at 42.5 µM]
5,CNC(=O)N(C)c1nc2ccccc2s1,0.369%
6,CC1COC2(c3ccccc3Cl)c3cc(Cl)ccc3NC(=O)CN12 (centres undefined),-1.99% [at 42.5 µM]
7,O=C1OC(CCN2CCCCC2)OC1(c1ccccc1)c1ccccc1 (centres undefined),1.17% [at 42.5 µM]
8,c1ccc(N2CCNCC2)cc1,3.57% [at 42.5 µM]
9,COc1ncc(F)c2nc(S(=O)(=O)Nc3c(F)cccc3F)nn12,-0.136% [at 42.5 µM]
10,CNC(=O)Oc1c(C(C)(C)C)cc(C)cc1C(C)(C)C,-0.097%
11,Clc1ccccc1N1CCNCC1,-3.52% [at 42.5 µM]
12,O=C(O)c1ccc2[nH]cc(CCCCN3CC=C(c4ccccc4)CC3)c2c1,2.28% [at 42.5 µM]
13,CCN(CC)C(C)C(=O)c1ccccc1 (centres undefined),1.44% [at 42.5 µM]
14,CCOP(=S)(OCC)Oc1ncn(-c2ccccc2)n1,-0.228%
15,COc1ccc2c(c1OC)CN1CCc3cc4c(cc3C1C2)OCO4 (centres undefined),-3.16% [at 42.5 µM]
16,CCCCCCI,-9.99%
17,CCC(=O)C(CCN(C)C)(c1ccccc1)c1ccccc1,-4.79% [at 42.5 µM]
18,CCOC(=O)C(c1c(O)c2ccccc2oc1=O)c1c(O)c2ccccc2oc1=O,8.2% [at 42.5 µM]
19,CC(C(O)c1ccccc1)N(C)C/C=C/c1ccccc1 (centres undefined),1.01% [at 42.5 µM]

row,SMILES,"activity change, negative = cytotoxicity"
1,CCC(C)(C)c1cc(-n2nc3ccccc3n2)c(O)c(C(C)(C)CC)c1,-0.278%
2,CC(Oc1ccc(Oc2ncc(C(F)(F)F)cc2Cl)cc1)C(=O)O (centres undefined),-2.21%
3,C#C[C@]1(O)C=C[C@H]2[C@@H]3CCC4=CC(=O)CC[C@@H]4[C@H]3CC[C@@]21CC,3.79% [at 42.5 µM]
4,N#CC(Cl)(Cl)Cl,4.05%
5,O=C(Nc1ccccc1)c1ccccc1I,-13.9%
6,COP(N)(=S)Oc1ccccc1C(=O)OC(C)C (centres undefined),0.111%
7,O=CNC(N1CCN(C(NC=O)C(Cl)(Cl)Cl)CC1)C(Cl)(Cl)Cl (centres undefined),0.512%
8,CC(COc1ccc(Oc2ccccc2)cc1)Oc1ccccn1 (centres undefined),-4.22%
9,CC1=C(C(=O)O)N2C(=O)[C@@H](N)[C@H]2SC1,3.22% [at 19 µM]
10,Cc1cnc[nH]1,-0.779%
11,C#CCN1C(=O)COc2cc(F)c(N3C(=O)C4=C(CCCC4)C3=O)cc21,1.77%
12,CCOP(=O)(OCC)OP(=O)(OCC)OCC,-1.4%
13,CCCCOC(=O)c1ccccc1C(=O)O,-0.203%
14,CC(C)CC#N,0.166%
15,Cc1nc(N)nc(N)n1,-0.139%
16,CCOC(=O)C1(c2ccccc2)CCN(CCc2ccc(N)cc2)CC1,0.686% [at 42.5 µM]
17,CCC(=O)c1ccccc1,0.0209%
18,C[C@]12CC[C@H]3[C@@H](CCC4=CC(=O)CC[C@@]43C)[C@@H]1CC[C@@H]2C(=O)O,-0.62% [at 42.5 µM]

# Experiment: qHTS assay to identify small molecule agonists of the sonic hedgehog signaling (Shh) pathway - cell viability counter screen (AID 1259366); note: nearly all actives have a fitted effect of over 50% in size
# Details: NIH/3T3 Gli1-Luc viability, CellTiter-Fluor, 24 h; series mostly up to 92.4 µM; viability change, negative = cytotoxic: at the top concentration
# Outline: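 NIH/3T3-derived Gli1-Luc reporter cells, 2,000 per well, received compound after 4 h and were treated about 23 h at 37C. Viability measured in the same wells by CellTiter-Fluor fluorescence after 1 h.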
row,SMILES,"viability change, negative = cytotoxic"
1,CC(Cl)(Cl)[N+](=O)[O-],1.89%
2,COC(=O)C(c1ccccc1)C1CCCCN1 (centres undefined),2.27%
3,c1cc2c(c(N3CCNCC3)c1)OCCO2,-3.15% [at 42.5 µM]
4,CNC(=O)N(C)c1nc2ccccc2s1,-4.34%
5,c1ccc(N2CCNCC2)cc1,2.14% [at 42.5 µM]
6,COc1ncc(F)c2nc(S(=O)(=O)Nc3c(F)cccc3F)nn12,-2.43% [at 42.5 µM]
7,CNC(=O)Oc1c(C(C)(C)C)cc(C)cc1C(C)(C)C,1.57%
8,Clc1ccccc1N1CCNCC1,-18.3% [at 42.5 µM]
9,O=C(O)c1ccc2[nH]cc(CCCCN3CC=C(c4ccccc4)CC3)c2c1,-15.7% [at 42.5 µM]
10,CCN(CC)C(C)C(=O)c1ccccc1 (centres undefined),3.52% [at 42.5 µM]
11,CCOP(=S)(OCC)Oc1ncn(-c2ccccc2)n1,-3.33%
12,COc1ccc2c(c1OC)CN1CCc3cc4c(cc3C1C2)OCO4 (centres undefined),14.5% [at 42.5 µM]
13,CC(C(O)c1ccccc1)N(C)C/C=C/c1ccccc1 (centres undefined),-12.3% [at 42.5 µM]
14,CCC(C)(C)c1cc(-n2nc3ccccc3n2)c(O)c(C(C)(C)CC)c1,10.4%
15,CC(Oc1ccc(Oc2ncc(C(F)(F)F)cc2Cl)cc1)C(=O)O (centres undefined),8.2%
16,C#C[C@]1(O)C=C[C@H]2[C@@H]3CCC4=CC(=O)CC[C@@H]4[C@H]3CC[C@@]21CC,7.63% [at 42.5 µM]
17,N#CC(Cl)(Cl)Cl,5.39%
18,COP(N)(=S)Oc1ccccc1C(=O)OC(C)C (centres undefined),2.67%
19,O=CNC(N1CCN(C(NC=O)C(Cl)(Cl)Cl)CC1)C(Cl)(Cl)Cl (centres undefined),1.66%
20,CC(COc1ccc(Oc2ccccc2)cc1)Oc1ccccn1 (centres undefined),-0.228%
21,CC1=C(C(=O)O)N2C(=O)[C@@H](N)[C@H]2SC1,-3.69% [at 19 µM]
22,Cc1cnc[nH]1,-1.85%
23,C#CCN1C(=O)COc2cc(F)c(N3C(=O)C4=C(CCCC4)C3=O)cc21,4.71%
24,CCOP(=O)(OCC)OP(=O)(OCC)OCC,2.89%
25,Cc1nc(N)nc(N)n1,0.133%
26,CCOC(=O)C1(c2ccccc2)CCN(CCc2ccc(N)cc2)CC1,-0.0933% [at 42.5 µM]
27,CCC(=O)c1ccccc1,1.53%

# Experiment: qHTS assay to identify small molecule antagonists of the sonic hedgehog signaling (Shh) pathway - cell viability counter screen (AID 1259367); note: nearly all actives have a fitted effect of over 55% in size; note: potency is the fitted concentration of half-maximal effect
# Details: NIH/3T3 Gli1-Luc viability, CellTiter-Fluor, 24 h; series mostly up to 92.4 µM; viability change, negative = cytotoxic: at the top concentration
# Outline: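 NIH/3T3-derived Gli1-Luc reporter cells (2,000 per well) rested 4 hr at 37 C, then received DMSO compounds plus conditioned medium. After 23 hr of treatment, CellTiter-Fluor was added for 1 hr at 37C and fluorescence read.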
SMILES,"viability change, negative = cytotoxic",Potency
Fc1cc(Br)ccc1CBr,2.47% [at 42.5 µM],
CC(Cl)(Cl)[N+](=O)[O-],4.49%,
COC(=O)C(c1ccccc1)C1CCCCN1 (centres undefined),11.3%,
c1cc2c(c(N3CCNCC3)c1)OCCO2,0.544% [at 42.5 µM],
CNC(=O)N(C)c1nc2ccccc2s1,-0.32%,
CC1COC2(c3ccccc3Cl)c3cc(Cl)ccc3NC(=O)CN12 (centres undefined),-14.4% [at 42.5 µM],
O=C1OC(CCN2CCCCC2)OC1(c1ccccc1)c1ccccc1 (centres undefined),2.61% [at 42.5 µM],
c1ccc(N2CCNCC2)cc1,1.45% [at 42.5 µM],
COc1ncc(F)c2nc(S(=O)(=O)Nc3c(F)cccc3F)nn12,1.27% [at 42.5 µM],
CNC(=O)Oc1c(C(C)(C)C)cc(C)cc1C(C)(C)C,-2.43%,
Clc1ccccc1N1CCNCC1,-15.5% [at 42.5 µM],
O=C(O)c1ccc2[nH]cc(CCCCN3CC=C(c4ccccc4)CC3)c2c1,-8.06% [at 42.5 µM],
CCN(CC)C(C)C(=O)c1ccccc1 (centres undefined),3.29% [at 42.5 µM],
CCOP(=S)(OCC)Oc1ncn(-c2ccccc2)n1,-0.436%,
COc1ccc2c(c1OC)CN1CCc3cc4c(cc3C1C2)OCO4 (centres undefined),12.3% [at 42.5 µM],
CCCCCCI,-4.06%,
CCC(=O)C(CCN(C)C)(c1ccccc1)c1ccccc1,-13.4% [at 42.5 µM],
CC(C(O)c1ccccc1)N(C)C/C=C/c1ccccc1 (centres undefined),-5.8% [at 42.5 µM],

SMILES,"viability change, negative = cytotoxic",Potency
CCC(C)(C)c1cc(-n2nc3ccccc3n2)c(O)c(C(C)(C)CC)c1,4.97%,
CC(Oc1ccc(Oc2ncc(C(F)(F)F)cc2Cl)cc1)C(=O)O (centres undefined),6.64%,
C#C[C@]1(O)C=C[C@H]2[C@@H]3CCC4=CC(=O)CC[C@@H]4[C@H]3CC[C@@]21CC,0.616% [at 42.5 µM],
N#CC(Cl)(Cl)Cl,-0.0142%,
COP(N)(=S)Oc1ccccc1C(=O)OC(C)C (centres undefined),0.993%,
O=CNC(N1CCN(C(NC=O)C(Cl)(Cl)Cl)CC1)C(Cl)(Cl)Cl (centres undefined),1.4%,
CC(COc1ccc(Oc2ccccc2)cc1)Oc1ccccn1 (centres undefined),-1.43%,
CC1=C(C(=O)O)N2C(=O)[C@@H](N)[C@H]2SC1,2.83% [at 19 µM],
Cc1cnc[nH]1,5.75%,
C#CCN1C(=O)COc2cc(F)c(N3C(=O)C4=C(CCCC4)C3=O)cc21,0.117%,
CCOP(=O)(OCC)OP(=O)(OCC)OCC,1.2%,
CCCCOC(=O)c1ccccc1C(=O)O,-3.74%,
CC(C)CC#N,,27.9 µM (active)
Cc1nc(N)nc(N)n1,5.13%,
CCOC(=O)C1(c2ccccc2)CCN(CCc2ccc(N)cc2)CC1,-0.667% [at 42.5 µM],
CCC(=O)c1ccccc1,2.37%,
C[C@]12CC[C@H]3[C@@H](CCC4=CC(=O)CC[C@@]43C)[C@@H]1CC[C@@H]2C(=O)O,-0.344% [at 42.5 µM],
